Hit rate of the full screen: of about 2,100 compounds, about 760 (36%) were called active. Only a sample is shown. Values without a mark were called inactive.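 How the source made its calls: active means thallium-flux fluorescence traces judged by eye to show enhanced or reduced glutamate response, manual score 1 or -1, so both directions (some results past the limit were not filed as active); inactive means the rest, including fluorescent or raised-baseline compounds.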

The assay can be described thus: thallium influx changes without GIRK channels – cell-based, HEK-293 rmGlu8, no GIRK, thallium flux, counter-screen for GIRK activator project, confirmation (AID 623868).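 Further: extra codes mark interference with 3 for fluorescent and 4 for baseline rise.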 As to conditions: thallium flux fluorescence, at 10 µM, actives lie on both sides, codes: 1 enhancer, -1 blocker, 0 none, thallium stimulus containing EC20 glutamate. (Counterscreens check selectivity or assay interference.)
With `Cc1ccccc1-n1c(SCc2ccccn2)nc2n[nH]c(C)c2c1=N`, the manual score was 0. The result for `CC1(C)CC2CC(C)(CN2c2ncnc3ccccc23)C1` (centres undefined) reads 0. The result for `Cc1cc(C)c(-n2c(C)cc(/C=C3/NC(=O)NC3=O)c2C)c(C)c1` reads 0; that for `O=C(/C=C/c1ccccc1)C1C(=O)c2ccccc2C1=O`, 1 (active). Under `Cc1ccc(C)c(Nc2c([N+](=O)[O-])cc(C(=O)N3CC(=O)Nc4ccccc43)cc2[N+](=O)[O-])c1` stands 0; under `COc1cccc(/C=N/n2c(-c3cccs3)n[nH]c2=S)c1`, 1 (active). For `O=c1c2c(nc3c(-c4cccc(Br)c4)c[nH]n13)CCCC2`, the manual score is 0. The result for `COC(=O)c1sccc1NC(=O)CSc1ccccc1NS(=O)(=O)c1ccccc1Cl` reads 1 (active); that for `Cc1cc(C)nc(N2CCCC(C(=O)NCCc3ccc(F)cc3)C2)n1` (centres undefined), 0. For the molecule `C=CCOc1cccc(C2C(C(=O)c3ccc(C)o3)=C(O)C(=O)N2c2nccs2)c1` (centres undefined), the manual score was 3. Under `CCC1CCCCN1C(=O)CSc1nnc(-c2ccco2)o1` (centres undefined) stands 0. The result for `O=C(Nc1nnc(-c2ccccc2Cl)o1)c1ccc(S(=O)(=O)N2CCCCCC2)cc1` reads 1 (active); that for `CC(C)COn1c(=S)[nH]c2ccccc2c1=O`, 1 (active); that for `Cc1cccc(-n2c(-c3csc(C(C)C)c3)n[nH]c2=S)c1`, 1 (active). The result for `COc1ccc(OC)c(C(=O)c2coc3ccc(O)c(CN4CCOCC4)c23)c1` reads 0; that for `O=P(CCCCCCCCCP(=O)(c1ccccc1)c1ccccc1)(c1ccccc1)c1ccccc1`, -0.5.

For `COc1ccc(Cn2nnnc2C(c2ccccc2Cl)N2CCN(C3CCCC3)CC2)cc1` (centres undefined), the manual score is 0. On to `COc1ccccc1OCC(O)Cn1c(=N)n(Cc2ccccc2)c2ccccc21` (centres undefined), for which the manual score is 0.

As to `N#C/C(=C\c1ccc(N2CCOCC2)o1)c1nc2ccccc2[nH]1`, the manual score is 3.

As for `Cc1[nH]n(-c2ccccc2)c(=O)c1N=Nc1nccs1`, the manual score was 1 (active). Under `CCCCn1c(SCC(=O)NCc2ccco2)nc2ccccc2c1=O` stands 1 (active); under `Nc1sccc1C(=O)c1ccccc1`, 0. Take `COc1cccc(C(=O)NC(=S)Nc2ccc([N+](=O)[O-])cc2C)c1`: the manual score was 1 (active).

Regarding `COc1ccc(/C=N\NC(=S)SCN2C(=O)C3CCC(C)(C2=O)C3(C)C)cc1` (centres undefined), the manual score was 1 (active). Consider `Cc1[nH]c2ccccc2c1CN1CCc2ccccc2C1`, for which the manual score was 0. Under `Cc1ccc(OCC(=O)N/N=C\c2ccc(-c3cccc(C(=O)O)c3)o2)c(C)c1` stands 0; under `NS(=O)(=O)c1ccc(S(=O)(=O)N2CCCC2)cc1`, 0; under `Cc1oc(-c2cccc(Cl)c2)nc1CN1CCCC(C(=O)NCc2ccco2)C1` (centres undefined), -1 (active). With `O=C(CSc1nnc(-c2c[nH]c3ccccc23)n1-c1ccc(F)cc1)NCc1ccco1`, the manual score was -1 (active). Turning to `O=C(NN=C1c2ccccc2-c2ccccc21)c1cccc(Br)c1`, the manual score was 1 (active). The result for `CC1CC(=S)Nc2ccccc2N1Cc1ccccc1` (centres undefined) reads 0. The result for `N#CC1=C(N)SC(N)=C(C#N)C1c1c(Cl)cccc1Cl` reads -1 (active). The result for `CCOC(=O)C1CCN(C(=O)CN(c2ccc(Cl)c(C(F)(F)F)c2)S(C)(=O)=O)CC1` reads -1 (active); that for `CCOc1cccc(C(=O)NC(=S)Nc2ccccc2)c1`, 0; that for `C=C(C)C1CC=C(C)/C(=N/NC(=S)Nc2ccccc2)C1` (centres undefined), 0.

In the case of `CCc1cccc(NC(=O)NC2CCCCC2)c1`, the manual score was -0.5. On to `N#Cc1nc(COc2ccccc2)oc1N1CCN(c2cccc(Cl)c2)CC1`, for which the manual score is 0.

`CC(C)CNC(=S)NNC(=O)c1csc2c1CCC(C)C2` (centres undefined): the manual score was 0. Under `CCOC(=O)N/N=C/c1c(C)nn(-c2ccccc2Cl)c1Cl` stands 0. Regarding `CCN(CC)c1ccc2cc(C(=O)NNC(=O)c3ccc(S(=O)(=O)N4CCCCC4)cc3)c(=O)oc2c1`, the manual score was 0. Turning to `C=CCN(CC=C)S(=O)(=O)c1ccc(NC(=S)NC(=O)c2ccco2)cc1`, the manual score was 0.5.

`CCOC(=O)N1CCN(C(=O)CSc2ncnc3ccccc23)CC1`: the manual score is 0. The result for `Cc1ccc(N=Nc2ccc(O)c3ncccc23)cc1` reads 1 (active). As for `CCCSc1nc(C)nc2c1c(=O)n(C)c(=O)n2C`, the manual score is 0. Under `O=C(NC(=S)Nc1nc2ccccc2s1)c1cccs1` stands 1 (active); under `CCOC(=O)c1c(NC(=O)CSc2nnc(-c3ccncc3)n2Cc2ccco2)sc(C(C)=O)c1C`, -1 (active). The result for `CCN(CC)CCCn1c(=S)[nH]c2cc(Cl)ccc2c1=O` reads 0; that for `CCN1CCCC1CNC(=O)CSCc1nc(-c2ccccc2C)oc1C` (centres undefined), 0. Under `CCOC(=O)CSc1nc(C)c2cc(OC)ccc2n1` stands 0; under `S=c1nc(C2CC2)[nH]c2ccccc12`, 1 (active).

As to `CCN(CC)CC(O)COCCC12CC3CC(CC(C3)C1)C2` (centres undefined), the manual score was 0. Under `Clc1ccc(CSc2ncn(-c3ccccc3)n2)cc1` stands 0; under `CCCCCc1nnc(NC(=O)Cc2cccs2)s1`, 0. Under `O=C(NN=c1c(=O)c2ccccc2c1=O)c1ccccc1` stands 1 (active). The result for `CCCCn1nc(C(=O)N2CCc3ccccc32)c2ccccc2c1=O` reads 0. Take `CCc1ccc(-c2nc(CN3CCC(C(=O)NCc4ccco4)CC3)c(C)o2)cc1`: the manual score was 0. Take `CCCCN(C)C1=CC2=CC(=C(C#N)C#N)CCC2CC1` (centres undefined): the manual score is 3. With `O=C(Nc1ccccc1)Nc1nccs1`, the manual score is -0.5.

Turning to `CCCCOC(=O)c1ccc(NC(=S)NC(=O)c2c(Cl)cnn2CC)cc1`, the manual score was 1 (active). The result for `CCOC(=O)c1c(C)oc2ccc(O)c(CN3CCCCC3)c12` reads 0; that for `O=C(c1cccc(F)c1)N1CCN(Cc2ccco2)CC1`, 0. The result for `O=C(NC(=S)N1CCCc2ccccc21)c1ccc(Cl)cc1` reads 1 (active); that for `C/C(=N\NC(N)=S)c1ccc(Cl)s1`, 0.5. Under `CC(C)(C)c1ccc(C(=O)NC(=S)Nc2nc3c(s2)CCCC3)cc1` stands 1 (active).

Consider `Cc1ccc(-n2[nH]c(C)c(/C=N/c3ccccn3)c2=O)cc1`, for which the manual score was 0.5. The result for `COc1ccc(-c2c3c(=O)n(C)c(=O)n(C)c3cn2-c2ccccc2)cc1` reads 0; that for `CCc1cc(-c2n[nH]c(=S)n2C(C)c2ccccc2)cs1` (centres undefined), 1 (active). Under `CCN(CC)c1ccc2c(c1)OC(N)=C(C#N)C2c1cccnc1` (centres undefined) stands 3. The result for `O=C(Cc1csc(Nc2nc(=S)[nH]c3ccccc23)n1)NCc1ccccc1Cl` reads 0.

Values taken from PubChem BioAssay AID623868 (Vanderbilt High Throughput Screening Facility, 2012).
